Assay results taken from PubChem BioAssay AID651803 (National Center for Advancing Translational Sciences (NCATS), 2012).
The campaign covered roughly 1,200 compounds. Fewer than 10 were called active. Calls follow the shape of the dose curve; as a rule, active = well fitted curve in the direction sought with a large enough effect; inconclusive = small, poorly fitted or top-dose-only effect, or another doubt; inactive = no such curve, though single readings can be large or run the other way. Only a sample is shown.

These compounds were tested against Transcriptional regulator ERG (Homo sapiens) (UniProt P11308) (assay: qHTS for Small Molecule Inhibitors of the ERG Ets/DNA interaction: TR assay against cherry picks). Conditions: ERG Ets domain-DNA fluorescence polarization, Texas red probe; series mostly up to 154 µM; activity change, negative = inhibition: at the top concentration.
Text: The Ets family of proteins is a family of ~30 conserved transcription factors defined by the presence of an ~85 amino acid domain referred to as the Ets domain, which mediates sequence-specific DNA binding to a core DNA element GGAA/T.The Ets family member ERG has been linked to several neoplasms. […] More extensive studies of the effects of over-expression of ERG in prostate cells have recently been carried out and have shown that over-expression of ERG results in increased invasion. […] We will carry out a high throughout screen to identify inhibitors of the interaction between ERG and DNA using a fluorescence polarization (FP) assay with a His-tagged ERG Ets domain and fluorescently-labeled DNA probes to develop small molecule inhibitors of this interaction as probes to test this hypothesis and lay the groundwork for the development of targeted therapies against ERG. This is the confirmation against the cherry picks in theprimary screening assay. NIH Molecular Libraries Probe Production Network [MLPCN] NIH Chemical Genomics Center [NCGC] Grant: NS066464 PI Name: John Bushweller, University of Virgina
1.5 ul of protein solution (1 uM ERG domain in 300mM KCl, 50mM Tris-HCl, 1mM EDTA, 1mM DTT, pH 7.5); 20 nl Control plate and compound library plate; 1.5 ul mixture of 5 nM Fluorescein-DNA and 100nM Texas-615-DNA solution in same buffer as above solution; measure fluorescence polarization sequentially for fluorescein (Excitation = 480 nm, Emission = 535s, 535p nm) and Texas red (Excitation = 555 nm, Emission = 632s, 632p nm).
Also: % of control where 0% means no effect.

Transcriptional regulator ERG (Homo sapiens), sequence (P11308 whole entry, looked up, the tested form may be a part): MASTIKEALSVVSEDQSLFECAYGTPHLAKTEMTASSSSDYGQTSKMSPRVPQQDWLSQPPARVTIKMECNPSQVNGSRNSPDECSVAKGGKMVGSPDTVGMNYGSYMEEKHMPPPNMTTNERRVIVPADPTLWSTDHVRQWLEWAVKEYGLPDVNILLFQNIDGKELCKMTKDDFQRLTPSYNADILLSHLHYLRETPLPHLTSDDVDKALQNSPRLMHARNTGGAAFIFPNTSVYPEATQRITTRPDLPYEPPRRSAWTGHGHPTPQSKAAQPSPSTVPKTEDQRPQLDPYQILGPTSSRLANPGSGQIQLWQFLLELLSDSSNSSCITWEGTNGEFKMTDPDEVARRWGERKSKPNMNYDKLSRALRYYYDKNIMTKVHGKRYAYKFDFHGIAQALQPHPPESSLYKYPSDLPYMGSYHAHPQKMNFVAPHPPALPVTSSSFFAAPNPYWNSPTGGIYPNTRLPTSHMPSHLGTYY

Activity change, negative = inhibition, inactive:
O=C(OCCOCCN=C1NS(=O)(=O)c2ccccc21)c1ccccc1Br 4.92%
CC(=O)Nc1ccc(NC(=O)Cn2c(=O)n(-c3ccccc3)c(=O)c3oc4ccccc4c32)cc1 0.864%
COc1ccc(C(=O)n2nc(C)c(Br)c2C)cc1OC 1.94%
N#Cc1c(C(F)(F)F)cc(-c2cccs2)nc1SCC(=O)Nc1cccc(Br)c1 5.95%
N#CCCN(C(=S)NC(=O)C1CCCCC1)c1ccccc1F -3.69%
Cc1ccc2c(COC(=O)c3ccccc3Br)cc(=O)oc2c1 -0.0577%
COc1ccc(NC(=O)NCc2ccccn2)c(OC)c1 -2.62%
O=C(c1ccccc1)c1ccc[nH]1 -4.34%
Cc1ccc([N+](=O)[O-])c2c1C(N1CC(C)OC(C)C1)C(C)(C)O2 (stereo not drawn) 5.79%
COc1ccccc1NC(=O)Cn1c(=O)n(CCC(=O)NCC2CCCO2)c(=O)c2cc(OC)c(OC)cc21 (stereo not drawn) 0.0258%
Clc1ccc(-c2csc(N/N=C/c3ccco3)n2)cc1 -19.8%
CCOC(=O)CC1COCCN1Cc1cn[nH]c1-c1cc(OC)c(OC)c(OC)c1 (stereo not drawn) 5.39%
COc1cc(C(=O)Nc2ccc(Cl)c([N+](=O)[O-])c2)cc(OC)c1OC -8.44%
COc1cccc2c1C(=N)c1c(O)c3c(c(O)c1C2=O)CC(O)(C(C)=O)CC3OC1CC(N)C(O)C(C)O1 (stereo not drawn) 10.9%
O=C(NCc1cccc(Cl)c1)c1ccncc1 -9.86%
Cc1cccc(C)c1NC(=O)C1(N2C(=O)CC2c2ccccc2)CCCCC1 (stereo not drawn) 0.216%
CC1(C)CC2CC(C)(CN2C(=O)c2ccc([N+](=O)[O-])cc2)C1 (stereo not drawn) 0.742%
CN(C)c1nc(N)nc(Cn2nnc(-c3ccc(C(F)(F)F)cc3)n2)n1 3.53%
CC(NC(=O)c1cn(C)c2ccc(S(=O)(=O)N3CCCC3)cc2c1=O)c1ccccc1 (stereo not drawn) -1.61%
Cc1[nH]c(=O)[nH]c(=O)c1/C=N/NC(=O)[C@H](C)N 2.01%
CCOC(=O)N1CCC(NC(=O)CSCc2nc(-c3ccc(OCC)cc3)oc2C)CC1 -9.6%
CC(C)(O)CN(CCCNC(=S)Nc1ccccc1)C(=S)Nc1ccccc1 -0.187%
S=c1[nH]nc(CSCCOc2ccccc2)o1 -12.2%
Cn1c(CO)cnc1SCc1ccc(F)cc1 18.1%
COc1ccc(CNC(=O)c2cccnc2SC)cc1OC -8.6%
Cc1cc(C)c2c(N)c(C(=O)c3ccc(Cl)cc3)sc2n1 5.05%
CCC1Oc2ccccc2N(CC(=O)NC2CC2)C1=O (stereo not drawn) -0.665%
Oc1c(Cl)cc(Oc2cc(Cl)c(O)c(CN3CCOCC3)c2)cc1CN1CCOCC1 -6.09%
COc1ccc(S(=O)(=O)NCCNC(=O)N2CCOCC2)cc1 3.17%
O=C(CCNC(=O)c1ccccc1Cl)NCCCSc1ccccc1 3.19%
Cn1c(CNC(=O)c2cccs2)n[nH]c1=S 5.98%
CCCCC1=NN(C(=O)c2ccco2)C(O)(C(F)(F)F)C1 (stereo not drawn) -2.3%
CCC(=O)N1CCN(c2nc3ccc(Br)cc3s2)CC1 2.3%
